Measured values from the supplement of paper PMC10849652.
Targets with a hit are over-represented here; the source holds about 7,900 in all. About 0.6% of all pairs of compound and target were hits.

Assays:
Experiment in all cases: log2 fold change, soluble protein after heating vs DMSO (PISA); higher = thermal stabilisation; K562 cells, 10 uM, 30 min; active = over 0.2 and 3.5 SD of the protein, either way, in both replicates (recomputed)
erlotinib = compound: C#Cc1cccc(Nc2ncnc3cc(OCCOC)c(OCCOC)cc23)c1 [erlotinib]
How it was run: (§1)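 Quantification of soluble protein used TMTpro 16plex LC-MS/MS, with channel sums equalised. Samples were the supernatant after 21,000xg for 90 min of pooled aliquots from K562 cells (2×10^6 cells/mL) treated with 10 μM compound for 30 min, heated for 3 min over 48°C-58°C, and extracted in PBS with 0.5% NP-40 at 4°C. Values, from duplicates, describe thermal stability against control samples on a log2 fold-change scale.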

[1] = compound: C/C(=N\NC(=O)C1=CC(=CC=C1)S(=O)(=O)N2CCOCC2)/C3=C(C=CC(=C3)Cl)O
How it was run: as §1

[2] = compound: C1=CC(=C(C=C1Cl)C2=NC3=NC=CN=C3C(=N2)NC4=CC=NC=C4)F
How it was run: as §1

[3] = compound: C1=CC(=CC=C1C2=NC3=C(N2)C=C(C=C3)C(=O)N)OC4=CC=C(C=C4)Cl
How it was run: as §1

[4] = compound: C1=CC2=C(C=CC(=C2)/C=C\3/C(=O)NC(=NCC4=CC=CS4)S3)N=C1
How it was run: as §1

[5] = compound: C1=CC2=NC=CN=C2C=C1/C=C/3\C(=O)NC(=O)S3
How it was run: as §1

[6] = compound: C1=CC=C(C=C1)C2=NC(=C(N2)C3=CC=NC=C3)C4=CC(=C(C=C4)Cl)O
How it was run: as §1

[7] = compound: C1=CC=C2C(=C1)C3=NNC4=CC=CC(=C43)C2=O
How it was run: as §1

[8] = compound: C1CCN(C1)C(=O)NC2=CC=CC(=C2)NC3=NC=C(C(=N3)NCCC4=CN=CN4)Br
How it was run: as §1

[9] = compound: C1CN(CCC1(CC2=CC=C(C=C2)Cl)N)C3=NC=NC4=C3C=CN4
How it was run: as §1

IRAK-1-4 Inhibitor I = compound: C1COCCN1CCN2C3=CC=CC=C3N=C2NC(=O)C4=CC(=CC=C4)[N+](=O)[O-] [IRAK-1-4 Inhibitor I]
How it was run: as §1

ibrutinib = compound: C=CC(=O)N1CCC[C@@H](n2nc(-c3ccc(Oc4ccccc4)cc3)c3c(N)ncnc32)C1 [ibrutinib]
How it was run: as §1

[10] = compound: CC(=O)c1cnc2ccc(-c3cc(Cl)c(O)c(Cl)c3)nc2c1N[C@H]1CC[C@H](CN(C)C)CC1
How it was run: as §1

ralimetinib = compound: CC(C)(C)Cn1c(N)nc2ccc(-c3[nH]c(C(C)(C)C)nc3-c3ccc(F)cc3)nc21 [ralimetinib]
How it was run: as §1

[11] = compound: CC(C)(O)CC(=O)NCCn1ccc2ncnc(Nc3ccc(Oc4cccc(C(F)(F)F)c4)c(Cl)c3)c21
How it was run: as §1

[12] = compound: CC(C)C1=C2N=C(C=C(N2N=C1)NCC3=CC=CC=C3)NCCCCCCN
How it was run: as §1

[13] = compound: CC(C)C[C@@H](C=O)NC(=O)[C@H](CC(C)C)NC(=O)[C@H](CC(C)C)NC(=O)OCc1ccccc1
How it was run: as §1

pinometostat = compound: CC(C)N(C[C@H]1O[C@@H](n2cnc3c(N)ncnc32)[C@H](O)[C@@H]1O)[C@H]1C[C@@H](CCc2nc3cc(C(C)(C)C)ccc3[nH]2)C1 [pinometostat]
How it was run: as §1

[14] = compound: CC1=C(C(CC(=O)N1)C2=CC=C(C=C2)C(F)(F)F)C(=O)NC3=C(C=C4C(=C3)C=NN4)F
How it was run: as §1

[15] = compound: CC1=C(C2=C(C=C1)C(=O)C3=CC=CC=C3N2CCCN)C
How it was run: as §1

Measured: log2 fold change

WDR43 (UniProt Q15061)
inactive: erlotinib 0.001 | [1] -0.003 | [2] 0.008 | [3] -0.001 | [4] -0.028 | [5] 0.015 | [6] -0.008 | [7] 0.017 | [8] -0.013 | [9] 0.042 | IRAK-1-4 Inhibitor I 0.023 | ibrutinib 0.019 | [10] 0.012 | ralimetinib -0.088 | [11] -0.003 | [12] 0.199 | [13] -0.039 | pinometostat -0.035 | [14] 0.009
active: [15] 0.222

VPS13B (UniProt Q7Z7G8)
inactive: erlotinib 0.032 | [1] 0.024 | [2] 0.028 | [3] 0.009 | [4] 0.048 | [5] -0.025 | [6] 0.032 | [7] -0.017 | [8] -0.052 | [9] 0.058 | IRAK-1-4 Inhibitor I 0.05 | ibrutinib -0.013 | [10] -0.016 | ralimetinib -0.042 | [11] -0.06 | [13] 0.121 | pinometostat 0.007 | [14] 0.03 | [15] 0.015
active: [12] -0.241

TNFAIP8 isoform 4 (UniProt O95379)
Sequence of UniProt O95379 (O95379 whole entry, looked up): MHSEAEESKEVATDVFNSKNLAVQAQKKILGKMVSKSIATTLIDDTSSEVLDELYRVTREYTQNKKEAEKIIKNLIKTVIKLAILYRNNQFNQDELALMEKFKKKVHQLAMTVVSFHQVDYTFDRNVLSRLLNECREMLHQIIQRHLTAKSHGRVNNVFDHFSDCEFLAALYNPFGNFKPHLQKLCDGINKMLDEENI
inactive: erlotinib 0.019 | [1] 0.071 | [2] 0.087 | [3] -0.028 | [4] 0.039 | [5] 0.017 | [6] -0.015 | [7] -0.07 | [8] 0.003 | [9] 0.023 | IRAK-1-4 Inhibitor I -0.018 | ibrutinib -0.036 | [10] -0.036 | ralimetinib 0 | [11] -0.037 | [12] -0.075 | [13] -0.047 | pinometostat -0.065 | [14] -0.001 | [15] -0.037

TMEM63B (UniProt Q5T3F8)
inactive: erlotinib -0.037 | [1] 0.063 | [2] -0.024 | [3] -0.009 | [4] -0.066 | [5] 0.012 | [6] -0.076 | [7] -0.033 | [8] 0.011 | [9] 0.065 | IRAK-1-4 Inhibitor I -0.01 | ibrutinib -0.055 | [10] -0.002 | ralimetinib -0.034 | [11] 0.011 | [12] -0.157 | [13] -0.01 | pinometostat 0.041 | [14] 0.027 | [15] 0.054

TRAPPC2L (UniProt Q9UL33)
Sequence of UniProt Q9UL33 (Q9UL33 whole entry, looked up): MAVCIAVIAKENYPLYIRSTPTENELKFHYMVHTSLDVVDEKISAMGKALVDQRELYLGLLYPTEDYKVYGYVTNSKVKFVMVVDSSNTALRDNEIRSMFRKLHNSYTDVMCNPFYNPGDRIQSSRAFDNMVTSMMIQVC
inactive: erlotinib 0.193 | [1] 0.062 | [2] -0.037 | [3] -0.273 | [4] -0.047 | [5] 0.001 | [6] -0.096 | [7] -0.008 | [8] -0.083 | [9] -0.031 | IRAK-1-4 Inhibitor I -0.013 | ibrutinib 0.003 | [10] -0.004 | ralimetinib -0.125 | [11] -0.11 | [12] -0.083 | [13] 0.24 | pinometostat 0.001 | [14] 0.062 | [15] 0.014

TRMT10A (UniProt Q8TBZ6)
Sequence of UniProt Q8TBZ6 (Q8TBZ6 whole entry, looked up): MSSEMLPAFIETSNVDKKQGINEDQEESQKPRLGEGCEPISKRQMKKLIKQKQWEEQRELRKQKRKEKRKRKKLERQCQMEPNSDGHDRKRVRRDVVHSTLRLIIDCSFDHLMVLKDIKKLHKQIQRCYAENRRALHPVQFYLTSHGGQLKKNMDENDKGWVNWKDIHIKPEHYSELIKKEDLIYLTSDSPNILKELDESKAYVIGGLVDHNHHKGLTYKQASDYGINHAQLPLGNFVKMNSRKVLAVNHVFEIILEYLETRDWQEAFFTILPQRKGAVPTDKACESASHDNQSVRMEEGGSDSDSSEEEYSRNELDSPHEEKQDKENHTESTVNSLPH
active: [7] 0.271
inactive: erlotinib -0.01 | [1] 0.044 | [2] 0.004 | [3] 0.031 | [4] 0.037 | [5] 0.02 | [6] -0.015 | [8] 0.038 | [9] -0.045 | IRAK-1-4 Inhibitor I 0.056 | ibrutinib -0.009 | [10] -0.065 | ralimetinib -0.006 | [11] -0.107 | [12] -0.075 | [13] -0.01 | pinometostat 0.042 | [14] 0.02 | [15] 0.066

TMEM120A (UniProt Q9BXJ8)
Sequence of UniProt Q9BXJ8 (Q9BXJ8 whole entry, looked up): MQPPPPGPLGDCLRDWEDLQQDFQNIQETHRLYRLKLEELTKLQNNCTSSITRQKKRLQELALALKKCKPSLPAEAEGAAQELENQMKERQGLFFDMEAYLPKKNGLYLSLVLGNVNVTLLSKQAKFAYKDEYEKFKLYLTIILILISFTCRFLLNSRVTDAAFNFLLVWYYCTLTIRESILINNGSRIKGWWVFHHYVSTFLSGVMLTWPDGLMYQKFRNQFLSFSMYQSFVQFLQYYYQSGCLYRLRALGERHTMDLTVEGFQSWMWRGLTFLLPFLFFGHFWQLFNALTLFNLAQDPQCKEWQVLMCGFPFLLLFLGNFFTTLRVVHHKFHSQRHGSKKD
inactive: erlotinib -0.036 | [1] 0.109 | [2] 0.174 | [3] 0.053 | [4] 0 | [5] 0.236 | [6] -0.02 | [7] -0.036 | [8] -0.071 | [9] 0.1 | IRAK-1-4 Inhibitor I -0.066 | ibrutinib -0.183 | [10] -0.068 | ralimetinib -0.003 | [11] -0.429 | [12] -0.006 | [13] -0.078 | pinometostat 0.093 | [14] -0.065 | [15] 0.051

TMEM223 (UniProt A0PJW6)
Sequence of UniProt A0PJW6 (A0PJW6 whole entry, looked up): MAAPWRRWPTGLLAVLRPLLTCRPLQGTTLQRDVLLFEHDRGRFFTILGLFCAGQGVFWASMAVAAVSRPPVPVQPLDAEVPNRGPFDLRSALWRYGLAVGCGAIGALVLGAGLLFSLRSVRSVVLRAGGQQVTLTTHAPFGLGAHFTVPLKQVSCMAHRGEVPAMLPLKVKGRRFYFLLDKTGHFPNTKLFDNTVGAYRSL
inactive: erlotinib 0.005 | [1] 0.052 | [2] -0.018 | [3] 0.002 | [4] -0.009 | [5] 0.013 | [6] -0.007 | [7] 0.01 | [8] 0.007 | [9] -0.038 | IRAK-1-4 Inhibitor I 0.039 | ibrutinib 0.006 | [10] -0.101 | ralimetinib -0.009 | [11] 0.114 | [12] -0.063 | [13] 0 | pinometostat -0.019 | [14] -0.087 | [15] 0.042

VPS16 (UniProt Q9H269)
Sequence of UniProt Q9H269 (Q9H269 whole entry, looked up): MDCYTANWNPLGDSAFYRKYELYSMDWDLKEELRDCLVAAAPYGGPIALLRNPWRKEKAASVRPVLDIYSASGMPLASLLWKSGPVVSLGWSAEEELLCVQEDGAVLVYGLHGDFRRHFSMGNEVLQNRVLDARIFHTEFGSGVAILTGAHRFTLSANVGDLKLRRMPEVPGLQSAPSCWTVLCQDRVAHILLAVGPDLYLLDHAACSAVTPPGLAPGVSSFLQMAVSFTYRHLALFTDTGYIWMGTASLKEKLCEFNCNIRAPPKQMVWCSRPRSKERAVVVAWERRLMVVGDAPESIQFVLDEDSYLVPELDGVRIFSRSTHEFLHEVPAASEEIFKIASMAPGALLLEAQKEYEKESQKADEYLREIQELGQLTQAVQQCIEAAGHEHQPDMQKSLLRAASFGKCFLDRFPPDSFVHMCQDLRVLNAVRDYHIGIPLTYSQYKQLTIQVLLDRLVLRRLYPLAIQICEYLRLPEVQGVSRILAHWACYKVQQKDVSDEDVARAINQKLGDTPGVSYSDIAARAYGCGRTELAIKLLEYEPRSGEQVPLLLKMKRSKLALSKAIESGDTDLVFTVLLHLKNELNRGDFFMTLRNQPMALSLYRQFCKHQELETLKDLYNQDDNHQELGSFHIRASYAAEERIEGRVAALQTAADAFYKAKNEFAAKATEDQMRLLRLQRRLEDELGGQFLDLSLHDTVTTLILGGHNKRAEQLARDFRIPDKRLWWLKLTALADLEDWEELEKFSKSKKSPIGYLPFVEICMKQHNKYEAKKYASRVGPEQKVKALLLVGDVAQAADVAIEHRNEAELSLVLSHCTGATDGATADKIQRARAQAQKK
inactive: erlotinib 0.104 | [1] 0.128 | [2] -0.004 | [3] -0.034 | [4] 0.093 | [5] 0.087 | [6] -0.031 | [7] -0.018 | [8] -0.007 | [9] -0.128 | IRAK-1-4 Inhibitor I 0.028 | ibrutinib -0.073 | [10] -0.02 | ralimetinib 0.043 | [11] -0.154 | [12] -0.29 | [13] -0.035 | pinometostat 0.1 | [14] 0.006 | [15] 0.061

VPS33B (UniProt Q9H267)
Sequence of UniProt Q9H267 (Q9H267 whole entry, looked up): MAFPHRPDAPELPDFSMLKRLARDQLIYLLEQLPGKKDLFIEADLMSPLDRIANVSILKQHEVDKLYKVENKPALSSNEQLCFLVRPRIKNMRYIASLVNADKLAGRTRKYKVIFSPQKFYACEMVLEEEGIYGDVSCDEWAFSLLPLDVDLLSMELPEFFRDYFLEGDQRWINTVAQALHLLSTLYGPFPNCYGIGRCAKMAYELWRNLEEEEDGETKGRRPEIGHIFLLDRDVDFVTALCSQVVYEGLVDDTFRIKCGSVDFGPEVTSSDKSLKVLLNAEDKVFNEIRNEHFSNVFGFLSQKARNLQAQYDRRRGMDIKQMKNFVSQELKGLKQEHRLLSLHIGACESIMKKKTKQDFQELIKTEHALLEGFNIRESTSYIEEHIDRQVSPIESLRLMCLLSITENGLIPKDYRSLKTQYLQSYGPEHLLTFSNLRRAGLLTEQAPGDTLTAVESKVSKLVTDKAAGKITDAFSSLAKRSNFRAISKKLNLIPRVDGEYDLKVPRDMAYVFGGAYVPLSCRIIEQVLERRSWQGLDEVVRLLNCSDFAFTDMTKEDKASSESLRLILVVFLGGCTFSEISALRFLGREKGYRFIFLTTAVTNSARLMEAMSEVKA
inactive: erlotinib 0.108 | [1] 0.093 | [2] -0.039 | [3] -0.07 | [4] 0.073 | [5] 0.053 | [6] 0.019 | [7] 0.044 | [8] -0.076 | [9] -0.102 | IRAK-1-4 Inhibitor I -0.049 | ibrutinib -0.041 | [10] -0.068 | ralimetinib 0.057 | [11] -0.107 | [12] -0.178 | [13] 0.098 | pinometostat 0.156 | [14] 0 | [15] 0.049

UGGT1 (UniProt Q9NYU2)
inactive: erlotinib -0.027 | [1] 0.016 | [2] 0.007 | [3] 0.007 | [4] 0.018 | [5] 0.014 | [6] -0.012 | [7] 0.019 | [8] -0.015 | [9] 0.005 | IRAK-1-4 Inhibitor I -0.011 | ibrutinib -0.027 | [10] 0.001 | ralimetinib 0.001 | [11] -0.028 | [12] -0.007 | [13] -0.038 | pinometostat 0.028 | [14] -0.003 | [15] 0.023

TSG101 (UniProt Q99816)
Sequence of UniProt Q99816 (Q99816 whole entry, looked up): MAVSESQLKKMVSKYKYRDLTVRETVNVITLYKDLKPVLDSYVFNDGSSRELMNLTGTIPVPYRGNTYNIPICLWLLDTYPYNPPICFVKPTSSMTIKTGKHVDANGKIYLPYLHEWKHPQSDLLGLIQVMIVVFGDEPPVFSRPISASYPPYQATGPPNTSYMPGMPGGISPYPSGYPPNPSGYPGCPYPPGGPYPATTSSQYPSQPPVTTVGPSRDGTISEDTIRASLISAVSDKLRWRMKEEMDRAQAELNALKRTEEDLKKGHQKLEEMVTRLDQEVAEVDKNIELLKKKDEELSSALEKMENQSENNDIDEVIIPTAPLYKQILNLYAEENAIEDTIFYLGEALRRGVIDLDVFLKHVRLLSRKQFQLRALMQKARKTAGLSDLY
inactive: erlotinib 0.022 | [1] 0.054 | [2] 0.051 | [3] 0.027 | [4] 0.046 | [5] 0.004 | [6] -0.032 | [7] 0 | [8] 0.003 | [9] -0.006 | IRAK-1-4 Inhibitor I 0.05 | ibrutinib 0.004 | [10] -0.017 | ralimetinib -0.005 | [11] -0.025 | [12] -0.146 | [13] 0.031 | pinometostat -0.003 | [14] 0.001 | [15] -0.012

VPS35L (UniProt Q7Z3J2)
Sequence of UniProt Q7Z3J2 (Q7Z3J2 whole entry, looked up): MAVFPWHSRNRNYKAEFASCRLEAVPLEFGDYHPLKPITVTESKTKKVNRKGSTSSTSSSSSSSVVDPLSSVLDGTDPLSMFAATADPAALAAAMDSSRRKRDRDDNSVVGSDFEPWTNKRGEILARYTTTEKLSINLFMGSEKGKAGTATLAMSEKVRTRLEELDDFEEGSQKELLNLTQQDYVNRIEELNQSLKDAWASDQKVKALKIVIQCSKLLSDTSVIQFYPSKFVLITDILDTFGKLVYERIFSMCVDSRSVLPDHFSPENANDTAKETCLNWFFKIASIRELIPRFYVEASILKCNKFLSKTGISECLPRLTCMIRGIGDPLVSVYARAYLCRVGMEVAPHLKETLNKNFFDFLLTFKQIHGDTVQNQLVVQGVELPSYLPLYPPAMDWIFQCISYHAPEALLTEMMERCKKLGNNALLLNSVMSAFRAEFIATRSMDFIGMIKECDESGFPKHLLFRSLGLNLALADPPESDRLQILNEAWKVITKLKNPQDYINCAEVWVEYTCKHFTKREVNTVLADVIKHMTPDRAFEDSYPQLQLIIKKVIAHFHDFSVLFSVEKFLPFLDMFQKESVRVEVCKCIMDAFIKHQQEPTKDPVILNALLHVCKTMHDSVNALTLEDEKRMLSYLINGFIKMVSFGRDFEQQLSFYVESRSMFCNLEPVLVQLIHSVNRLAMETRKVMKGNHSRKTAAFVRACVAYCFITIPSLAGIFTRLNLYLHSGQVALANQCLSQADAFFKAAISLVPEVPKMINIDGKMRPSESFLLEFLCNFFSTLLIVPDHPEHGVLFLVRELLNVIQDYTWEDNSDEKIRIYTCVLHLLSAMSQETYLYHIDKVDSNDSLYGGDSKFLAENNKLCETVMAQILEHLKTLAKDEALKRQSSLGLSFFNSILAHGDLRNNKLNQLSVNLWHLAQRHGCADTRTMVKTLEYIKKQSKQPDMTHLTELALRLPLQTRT
inactive: erlotinib 0.011 | [1] -0.004 | [2] -0.072 | [3] 0.025 | [4] 0.044 | [5] 0.059 | [6] 0.014 | [7] 0.012 | [8] -0.047 | [9] 0.071 | IRAK-1-4 Inhibitor I -0.012 | ibrutinib -0.006 | [10] -0.028 | ralimetinib 0.05 | [11] -0.097 | [12] -0.046 | [13] 0.036 | pinometostat 0.043 | [14] -0.013 | [15] 0.024

VPS53 isoform 4 (UniProt Q5VIR6)
Sequence of UniProt Q5VIR6 (Q5VIR6 whole entry, looked up): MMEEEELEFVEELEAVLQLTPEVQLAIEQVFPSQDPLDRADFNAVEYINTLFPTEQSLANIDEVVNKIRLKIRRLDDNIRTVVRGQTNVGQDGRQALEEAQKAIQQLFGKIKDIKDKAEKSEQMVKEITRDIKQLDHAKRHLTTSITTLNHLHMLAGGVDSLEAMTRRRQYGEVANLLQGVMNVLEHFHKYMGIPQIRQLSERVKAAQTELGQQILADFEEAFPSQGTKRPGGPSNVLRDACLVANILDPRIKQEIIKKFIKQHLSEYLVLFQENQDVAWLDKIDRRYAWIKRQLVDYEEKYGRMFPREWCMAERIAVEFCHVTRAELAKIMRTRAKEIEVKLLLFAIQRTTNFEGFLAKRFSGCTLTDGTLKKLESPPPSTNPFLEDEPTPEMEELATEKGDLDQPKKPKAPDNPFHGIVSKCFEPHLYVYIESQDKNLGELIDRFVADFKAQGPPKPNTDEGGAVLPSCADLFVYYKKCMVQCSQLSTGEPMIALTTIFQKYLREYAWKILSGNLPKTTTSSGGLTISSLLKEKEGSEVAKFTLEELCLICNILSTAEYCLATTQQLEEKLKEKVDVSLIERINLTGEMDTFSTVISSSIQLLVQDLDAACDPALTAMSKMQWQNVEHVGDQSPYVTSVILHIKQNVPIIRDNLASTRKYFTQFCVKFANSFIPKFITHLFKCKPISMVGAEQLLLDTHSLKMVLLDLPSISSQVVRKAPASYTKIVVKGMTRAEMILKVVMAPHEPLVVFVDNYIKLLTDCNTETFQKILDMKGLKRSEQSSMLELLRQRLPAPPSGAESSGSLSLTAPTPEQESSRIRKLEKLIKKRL
inactive: erlotinib 0.06 | [1] 0.094 | [2] 0.003 | [3] -0.04 | [4] 0.107 | [5] 0.048 | [6] -0.083 | [7] 0.022 | [8] -0.021 | [9] -0.004 | IRAK-1-4 Inhibitor I -0.035 | ibrutinib 0.011 | [10] -0.046 | ralimetinib -0.022 | [11] -0.101 | [12] -0.142 | [13] 0.095 | pinometostat 0.076 | [14] -0.032 | [15] 0.036

USP9X (UniProt Q93008)
inactive: erlotinib 0.012 | [1] 0.06 | [2] -0.012 | [3] -0.029 | [4] 0.026 | [5] 0.008 | [6] 0.013 | [7] -0.033 | [8] 0.002 | [9] -0.002 | IRAK-1-4 Inhibitor I -0.006 | ibrutinib -0.041 | [10] -0.011 | ralimetinib 0.02 | [11] -0.117 | [12] -0.177 | [13] 0.01 | pinometostat 0.042 | [14] 0.002 | [15] 0.038

UBA6
inactive: erlotinib 0.011 | [1] 0.099 | [2] 0.06 | [3] 0.038 | [4] 0.014 | [5] -0.037 | [6] 0.014 | [7] 0.015 | [8] -0.024 | [9] -0.015 | IRAK-1-4 Inhibitor I -0.038 | ibrutinib -0.01 | [10] -0.009 | ralimetinib -0.002 | [11] -0.012 | [12] -0.044 | [13] -0.025 | pinometostat 0.004 | [14] -0.044 | [15] 0.106
